Source: PubChem BioAssay (NCATS)
Records with an inconclusive call do not appear. Active and inactive are the calls of the source. The call rests on the fitted dose curve; in most records, active means well fitted cell-killing curve with a large enough effect; inconclusive means small, poorly fitted or top-dose-only effect, or effect the other way; inactive means flat fitted curve, though single readings scatter.

System: Es-2
Experiment: Primary qHTS to identify gynecologic anti-cancer compounds using libraries of approved drugs and bioactive compounds (AID 1345084); further: nearly all actives have a fitted effect of over 55% in size
Conditions: Gynecologic cancer cell panel viability, ATPlite luminescence, 48 h; series mostly up to 57.5 µM; activity change, negative = cytotoxicity: at the top concentration
In short: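 Five-concentration response, 48 h; readout is ATP-driven luciferase luminescence.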
On the % scale 0 is the no-effect control and ±100 the full control effect.

Compound	activity change, negative = cytotoxicity
CC1(C)CC2=C3C=CC4C5(C)CCC(O)C(C)(C)C5CCC4(C)C3(C)CCC2(C)C(O)C1 (stereo not given)	6.91% [at 25.3 µM] (inactive)
O=C(O)c1ccc(OC2OC(CO)C(O)C(O)C2O)cc1 (stereo not given)	7.15% (inactive)
CC(C)CN(C[C@@H](O)[C@H](Cc1ccccc1)NC(=O)O[C@@H]1CO[C@H]2OCC[C@H]21)S(=O)(=O)c1ccc(N)cc1	8.83% (inactive)
C=C1C[C@]23C[C@H]1CC[C@H]2[C@@]1(C)CCC[C@@]2(C)C(=O)O[C@@H]([C@@H]3O)[C@@H]12	-1.49% [at 38.5 µM] (inactive)
CC(=O)O[C@H]1C[C@@]2(C)[C@@H](CC[C@H]3[C@@]4(C)C=CC(=O)[C@@H](C)[C@@H]4[C@H](O)C(=O)[C@@]32C)/C1=C(/CCC=C(C)C)C(=O)O	-1.95% [at 25.3 µM] (inactive)
COC(=O)N[C@H](C(=O)N1[C@@H]2CC[C@@H](C2)[C@H]1c1nc2ccc(-c3ccc4c(c3)C(F)(F)c3cc(-c5cnc([C@@H]6CCC7(CC7)N6C(=O)[C@@H](NC(=O)OC)C(C)C)[nH]5)ccc3-4)cc2[nH]1)C(C)C	3.64% [at 25.3 µM] (inactive)
COc1ccc(C2(O)c3ccccc3NC(=O)C2O)cc1 (stereo not given)	1.95% (inactive)
O=C(CN1C(=O)C2(CCCC2)NCC1c1cc(F)cc(F)c1)Nc1ccc2c(c1)CC1(C2)C(=O)Nc2ncccc21 (stereo not given)	-1.22% (inactive)
C=C1C(=O)OC2CC3(C)C(CC12)C(C)=CC(O)C3OC(C)=O (stereo not given)	4.23% [at 38.5 µM] (inactive)
C[C@@H]1O[C@@H](O[C@H]2[C@H](OC(=O)[C@]34CCC(C)(C)C[C@H]3C3=CCC5[C@@]6(C)C[C@H](O)[C@H](O[C@@H]7O[C@H](CO)[C@@H](O[C@H]8OC[C@](O)(CO)[C@H]8O)[C@H](O)[C@H]7O)[C@@](C)(CO)C6[C@H](O)C[C@@]5(C)[C@]3(C)C[C@H]4O)OC[C@H](O)[C@@H]2O)[C@H](O)[C@H](O)[C@H]1O[C@@H]1OC[C@@H](O)[C@H](O[C@@H]2OC[C@](O)(CO)[C@H]2O)[C@H]1O (stereo not given in full)	0.233% [at 6.55 µM] (inactive)
